Drawing on PubChem BioAssay (NCATS), this text covers max response, outcome and Potency for 39 compounds.

Values joined by “and” are separate entries in the source; they are usually repeats but may differ in a detail not shown here. Identical values can stand only once. Inconclusive results are not listed. Values without a mark were called inactive. Active and inactive are the calls of the source. The call rests on the fitted dose curve; in most records, active means well fitted inhibition curve with a large enough effect; inconclusive means small, poorly fitted or top-dose-only effect; inactive means flat fitted curve, though single readings scatter.
On the % scale 0 is the no-effect control and ±100 the full control effect; potency means the concentration at half of the fitted maximal effect.

The test system of the experiment is CRL-7250. Description: Cytotoxic Profiling of Annotated Libraries Using Quantitative High-Throughput Screening (AID 1296008). Further: nearly all actives have a fitted effect of over 60% in size. The settings on record: Five cell lines viability, CellTiter-Glo ATP luminescence, 48-72 h; max response: hits give low values. Put shortly: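 Cells exposed to compounds for 48 or 72 hr at 37 degrees Celsius. Viability read as ATP-coupled luminescence with CellTiter-Glo after 10 min at room temperature.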
Consider `CCCCCCOc1cc2c(cc1N(C)c1ncc(C(=O)O)cn1)C(C)(C)CCC2(C)C`, for which the max response is 4.99%.

As to `CCNCc1nc2c(N)nc3ccccc3c2n1CC(C)(C)O`, the compound was classed as inactive.

For `O=C(O)c1ccccc1NCCc1ccccc1`, the max response is 4.16%. In the case of `CC(C)[C@@H](CS(=O)(=O)C(C)C)N1C(=O)[C@@](C)(CC(=O)O)C[C@H](c2cccc(Cl)c2)[C@H]1c1ccc(Cl)cc1`, the Potency is 5.8 µM (active) and 1.86 µM (active). `C=C1C[C@@]23CCC4[C@@](C)(CCC[C@@]4(C)C(=O)OC)C2CC[C@@H]1C3` (some centres undefined): the compound was called inactive.

Turning to `CC(C)(C)c1cc(Br)cc([C@H](CC(=O)O)NC(=O)CNC(=O)c2cc(O)cc(NC3=NCC(O)CN3)c2)c1` (some centres undefined), the max response is -6.62%. On to `Cc1c(NC(=O)c2cc(C(N)=O)nc3cc(F)ccc23)c(C(F)(F)F)nn1Cc1ccc(C#N)cc1`, for which the max response was -21.4%.

For the compound `O=C1NC(=O)C(c2cn3c4c(cccc24)CCC3)C1c1c[nH]c2ccccc12` (centres undefined), the Potency was 5.8 µM (active). Take `CCC(C(=O)O)c1ccc(N2Cc3ccccc3C2=O)cc1` (centres undefined): the max response is -5.22%.

For the compound `COc1cc2ncnc(N3CCC(Oc4cnc5ccccc5n4)C3)c2cc1OC` (centres undefined), the Potency was 6.51 µM (active). As for `CN1CCN(c2ccc(C(=O)Nc3n[nH]c4ccc(Cc5cc(F)cc(F)c5)cc34)c(NC3CCOCC3)c2)CC1`, the Potency is 20.9 µM (active). In the case of `CCN(Cc1cccnc1)C(=O)CN(c1ccc(OC)nc1)S(=O)(=O)c1ccccc1C`, the max response was -4.21%.

Regarding `Cc1cnc(Nc2ccc(F)cc2Cl)nc1-c1c[nH]c(C(=O)NC(CO)c2cccc(Cl)c2)c1` (centres undefined), the max response was -0.447%. `COc1ccc(-n2[nH]c(=O)c3[nH]c4cc(Cl)ccc4c(=O)c3c2=O)c(C)c1`: the max response was 1.23%. In the case of `Cn1cncc1C(N)(c1ccc(Cl)cc1)c1ccc2c(c1)c(-c1cccc(Cl)c1)cc(=O)n2C` (centres undefined), the Potency is 23.1 µM (active). As to `CCOCCOC(=O)/C=C/c1ccc(OC)cc1`, the max response was -7.76%. Regarding `CN(C)c1ccc2c(c1)OC(N)=C(C#N)C2c1cccc(C(F)(F)F)c1` (centres undefined), the Potency was 1.64 µM (active). With `c1cc(Nc2cc(C3CC3)[nH]n2)nc(Nc2ccc3nc[nH]c3c2)n1`, the Potency was 0.82 µM (active). `CCC(C)C(=O)OC1CC(O)C23C4OCC5(C(O)CC2C1(C)C(O)O4)C3C(=O)CC1(C)C(c2ccoc2)CC2OC215` (centres undefined): the Potency is 3.55 µM (active). As to `Cc1ccccc1NC(=O)Nc1ccc(CC(=O)N(C)[C@@H](CC(C)C)C(=O)NCC[C@H](NC(=O)[C@@H]2CCCN2S(=O)(=O)c2cc(Cl)cc(Cl)c2)C(=O)O)cc1`, the max response was -22.4%.

On to `CC(=O)NC1=NN(C(C)=O)C(C)(c2ccccc2)S1` (centres undefined), for which the max response was -15.8%. Consider `CC1(C)CCC[C@]2(C)[C@H]3CC(=O)O[C@]3(C)CC[C@@H]12`, for which the max response is -21.8%. In the case of `CC1(C)CC[C@]23CO[C@@]4(CCC5[C@@]6(C)CC[C@H](O[C@@H]7OC[C@H](O[C@@H]8O[C@H](CO)[C@@H](O)[C@H](O)[C@H]8O)[C@H](O)[C@H]7O[C@@H]7O[C@H](CO)[C@@H](O[C@@H]8O[C@H](CO)[C@@H](O)[C@H](O)[C@H]8O)[C@H](O)[C@H]7O)[C@@](C)(CO)C6CC[C@@]5(C)[C@]4(C)C[C@H]2OC2OCC(O)C(O)C2O)C3C1` (some centres undefined), the Potency is 1.55 µM (active).

As for `COc1ccc(Oc2cc(C)c(-c3csc(NC(=O)c4ccncc4)n3)c(C)c2)cc1`, the Potency was 0.651 µM (active).

Regarding `COc1cc(Nc2nc3c(s2)CCCC3c2ccc(F)cc2)ccc1-n1cnc(C)c1` (centres undefined), the Potency is 14.6 µM (active). Turning to `CN(C)c1nc(NC2CCC(NCCc3ccc(Br)cc3OC(F)(F)F)CC2)nc2ccccc12` (centres undefined), the Potency was 18.4 µM (active). For the compound `COc1cc2c(NC3CCN(CC4CCCCC4)CC3)nc(N3CCCN(C(C)C)CC3)nc2cc1OCCCN1CCCCC1`, the Potency is 4.61 µM (active). On to `CC1(C)CCCC2(C)C(C(=O)O)=CCC12` (centres undefined), for which the max response was -16.1%. Regarding `Cc1ccc(NC(=O)c2ccc(CN3CC[C@H](N(C)C)C3)c(C(F)(F)F)c2)cc1Nc1nccc(-c2cncnc2)n1`, the max response was -22.1%. On to `Cc1ccc(C(=O)N(CCCN)C(c2oc3cc(Cl)ccc3c(=O)c2Cc2ccccc2)C(C)C)cc1` (centres undefined), for which the max response is -42.6%. In the case of `COc1cc2nc(N3CCC(N4CCCCC4)CC3)nc(NC3CCCCCC3)c2cc1OC`, the Potency is 16.4 µM (active).

On to `C=C1CC23CC1CCC2C12OC(=O)C(C)(CCC1O)C2C3C(=O)O` (centres undefined), for which the result was inactive. Consider `C=CC(=O)Nc1cccc(CN2C(=O)N(c3c(Cl)c(OC)cc(OC)c3Cl)Cc3cnc(NCCCCN(CC)CC)nc32)c1`, for which the Potency was 10.3 µM (active). Consider `CCCN1CCC(c2cccc(S(C)(=O)=O)c2)CC1`, for which the max response is -0.494%. Same read-out and setting: to `C=CC(C)(O)C(O)CC1C(C)(O)C(O)C(O)C2C(C)(C)CCCC21C` (centres undefined) belongs 1.81%; to `CCc1cccc(CC)c1NC(=O)c1nn(C)c2c1CCc1cnc(Nc3ccc(C(=O)NC4CCN(C)CC4)cc3OC(F)(F)F)nc1-2`, -0.147%. Turning to `C[C@H]1Oc2cc(cnc2N)-c2c(nn(C)c2C#N)CN(C)C(=O)c2ccc(F)cc21`, the Potency was 0.0366 µM (active). On to `CC(C)N(CCCCOCC(=O)NS(C)(=O)=O)c1cnc(-c2ccccc2)c(-c2ccccc2)n1`, for which the max response is -11.5%. With `COc1ccc(CC2C(=O)NC(C)C(=O)N(C)C3Cc4ccc(cc4)Oc4cc(ccc4OC4OC(CO)C(O)C(O)C4O)CC(C(=O)NC(C)C(=O)NC(C)C(=O)N2C)N(C)C3=O)cc1` (centres undefined), the Potency was 0.0873 µM (active).
